Results on 35 compounds are retold here after PubChem BioAssay AID2113 (National Center for Advancing Translational Sciences (NCATS), 2009).

Records with an inconclusive call do not appear. A number with no mark means an inactive call. Active and inactive are the calls of the source. Calls follow the shape of the dose curve; as a rule, active = well fitted curve in either direction with a large enough effect; inconclusive = small, poorly fitted or top-dose-only effect; inactive = no such curve, though single readings can be large or run the other way.
Potency is read from the fitted curve at half-maximal effect.

The test concerns the target Lysosomal alpha-glucosidase (Homo sapiens) (UniProt P10253). The test is described as follows: Confirmation of Inhibitors and Activators of Human alpha-Glucosidase From Spleen Homogenate.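 As to Potency: fluorescence of 4-methylumbelliferone released from a fluorogenic glucopyranoside substrate at pH 5.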 As to activity change, both directions: 0% is about no effect. The conditions noted are these: alpha-glucosidase enzyme activity; series mostly up to 60.5 µM; activity change, both directions: at the top concentration. Summed up: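 Compounds titrated against spleen-homogenate alpha-glucosidase, pH 5.0, 1 mM 4-MU-glucoside substrate, 37 C for 40 min. Fluorescence after pH 10 stop, normalised to no-enzyme and enzyme controls; Hill-equation AC50.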
As to `O=C(O)c1c[nH]c2ccc(S(=O)(=O)N3CCOCC3)cc12`, the “activity change, both directions” value is -20.1%.
Take `Cc1[nH]nc2c1C(c1ccc(OC(=O)c3ccco3)cc1)C(C#N)=C(N)O2` (stereo not given): the “activity change, both directions” value is 1.59%.
In the case of `COc1ccc(CCn2cc(C#N)c(=O)[nH]c2=O)cc1OC`, the “activity change, both directions” value is -2.91% [at 31.5 µM].
Consider `Cc1nnc(SCC(=O)Nc2ccc3c(c2)COC3=O)n1-c1ccccc1`, for which the “activity change, both directions” value was 1.17% [at 31.5 µM].
Still for that read-out and setting: the figure for `O=S(=O)(c1ccc(Br)cc1)N1CCOCC1` is 1.29%; for `Cc1c(OCC(F)(F)F)ccnc1CS(=O)c1nc2ccccc2[nH]1` (stereo not given) it is -4.12% [at 286 µM]; for `O=C(O)Cc1sc(-c2cc3ccccc3oc2=O)nc1-c1ccc(-c2ccccc2)cc1` it is -1.37%.
On the same count and under the same terms, as for `COc1ccccc1N1CCN(C(c2cccs2)C(C)NC(=O)c2cccs2)CC1` (stereo not given), the figure is -1.51% [at 31.5 µM].
On to `CCc1sc(-c2cc3cccc(OC)c3oc2=O)nc1-c1cc(C)ccc1C`, for which the Potency is 15.8 µM (active).
Same read-out and setting: the entry for `COc1ccc(/C=C/c2nnc(NC(=O)CSc3ccc(Cl)cc3)s2)cc1` is “inactive”.
Take `O=C(Cn1c(=O)[nH]n(-c2ccccc2)c1=O)N1CCCc2ccccc21`: the “activity change, both directions” value is 0.235% [at 31.5 µM].
Same read-out and setting: as for `COc1ccc(C#Cc2cnc(Cl)c3cncnc23)cc1OC`, the figure is 2.33%; as for `COc1ccc(S(=O)(=O)N2CCOCC2)cc1`, 1.25%; as for `CCOC(=O)c1cc2c(=O)n3cccc(C)c3nc2n(CCCOC)c1=NC(=O)c1cccnc1`, 7.03% [at 31.5 µM].
On the same count and under the same terms, the figure for `CCOC(=O)C(CC)(CCC(=O)O)c1csc(Nc2ccc(C)cc2)n1` (stereo not given) is 15% [at 31.5 µM]; for `c1csc(-c2nc(NCC3CCCO3)c3ccccc3n2)c1` (stereo not given) it is 2.62% [at 31.5 µM]; for `CCCN1CNc2c(c(=O)[nH]c(=S)n2-c2ccccc2Cl)C1` it is 1.89% [at 31.5 µM].
For the compound `O=C(CC(c1ccccc1)c1cc(Br)ccc1O)NCCN1CCOCC1` (stereo not given), the “activity change, both directions” value is 4.56% [at 31.5 µM].
Same read-out and setting: the figure for `C=CCn1c2ccccc2c2nnc(SCC(=O)NC(C(=O)OC)C(C)C)nc21` (stereo not given) is 5.38% [at 31.5 µM].
On the same count and under the same terms, as for `O=C(Nc1ccccc1)C1CCN(S(=O)(=O)c2ccccc2)CC1`, the figure is 0.601%; as for `NN=C1c2cc(S(=O)(=O)NCCO)ccc2-c2ccc(S(=O)(=O)NCCO)cc21`, 0.552%; as for `O=c1oc2ccc3ccccc3c2cc1-c1nc2c(s1)CCc1ccccc1-2`, 7.81%.
On to `CCCN1CNc2c(c(=O)[nH]c(=S)n2CCC(C)C)C1`, for which the “activity change, both directions” value is -14.7%.
With `O=C(NC(C(=O)c1ccccc1)n1ccc(=O)[nH]c1=O)c1ccccc1` (stereo not given), the “activity change, both directions” value is -4.26% [at 31.5 µM].
As for `CCc1sc(-c2cc3ccc(O)cc3oc2=O)nc1-c1ccc(C)cc1`, the “activity change, both directions” value was 15.6%.
Still for that read-out and setting: as for `O=S(=O)(c1ccccc1)N1CCN(c2ccccc2)CC1`, the figure is 1.33%; as for `CCCCN1C[C@H](O)[C@@H](O)[C@H](O)[C@H]1CO`, -99.2%; as for `O=C1Cc2cc(S(=O)(=O)N3CCN(c4ccc(Br)cc4)CC3)ccc2N1`, -14.2% [at 132 µM].
In the case of `O=C(c1ccccc1)N1CCN(C(=O)N(c2ccccc2)c2ccccc2)CC1`, the “activity change, both directions” value is 1.94%.
Still for that read-out and setting: the figure for `CCOC(=O)N1CCN(c2cc(N(C)CCO)c([N+](=O)[O-])c3nonc23)CC1` is -2.42%; for `Cc1ccc(S(=O)(=O)N2CCOCC2)cc1` it is -0.104%.
For the compound `CCCN1CNc2c(c(=O)[nH]c(=S)n2CCc2ccc(C)c(C)c2)C1`, the Potency is 20 µM (active).
On to `C(=C/c1ccc2ccccc2n1)/c1ccc2c(c1)OCO2`, for which the “activity change, both directions” value is 9.52%.
Same read-out and setting: the figure for `O=C(COC(=O)c1ccccc1Br)NCCc1ccc(F)cc1` is 1.18% [at 31.5 µM]; for `Nc1ccc(S(=O)(=O)N2CCOCC2)cc1` it is 1.95%.
